Reference: PubChem BioAssay (NCI)
About 83,000 compounds went through this panel and 20% of them were active in at least one assay; those are over-represented in the sample as a whole.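 Cells were grown in 96-well plates and exposed to the test compound at a single concentration for 48 hours; results are reported as percent growth, with values below 10 considered active.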 Active and inactive are the calls of the source.

Experiments:
Assay in all cases: NCI-60 one-dose screen, 48 h (100 = growth as untreated, 0 = no growth, -100 = all killed)
Conditions in all cases: 10 µM unless noted
T-47D breast = tested on: T-47D breast
MDA-MB-435 melanoma = tested on: MDA-MB-435 melanoma
SW-620 colon = tested on: SW-620 colon
MCF7 breast = tested on: MCF7 breast
HCT-116 colon = tested on: HCT-116 colon
HCC-2998 colon = tested on: HCC-2998 colon
KM12 colon = tested on: KM12 colon
BT-549 breast = tested on: BT-549 breast

Measured: growth

O=C(NCCCNc1nccc(-n2ccc3cccnc32)n1)c1c(F)cccc1F
inactive: T-47D breast 97.1% | MDA-MB-435 melanoma 105% | SW-620 colon 107% | MCF7 breast 88.4% | HCT-116 colon 101% | HCC-2998 colon 104% | KM12 colon 106%

C=C1C(=O)O[C@H]2[C@H]1CC/C(Cn1cc(CNC(=O)c3cc4ccccc4[nH]3)nn1)=C\CC[C@@]1(C)O[C@@H]21
inactive: T-47D breast 48.7% | MDA-MB-435 melanoma 26.5% | HCC-2998 colon 96% | KM12 colon 68.9%
active: MCF7 breast 9.93% | HCT-116 colon 4.22%

Oc1ccc2cc(Br)ccc2c1-c1c(O)ccc2cc(Br)ccc12
inactive: T-47D breast 57.9% | MDA-MB-435 melanoma 63.1% | SW-620 colon 48.3% | MCF7 breast 37.1% | HCT-116 colon 33.5% | HCC-2998 colon 56.5% | KM12 colon 40%

FC(F)(F)c1cccc(-c2cn3c(ccc4ccccc43)n2)c1
inactive: T-47D breast 46.5% | MDA-MB-435 melanoma 100% | MCF7 breast 41% | HCT-116 colon 88% | HCC-2998 colon 105% | KM12 colon 91%

CCOC(=O)CC(=O)OC
inactive: BT-549 breast 101% | MDA-MB-435 melanoma 110% | SW-620 colon 98.8% | MCF7 breast 91.5% | HCT-116 colon 104% | HCC-2998 colon 104% | KM12 colon 115%

O=C(NNC(=O)N1c2ccccc2C=Cc2ccccc21)c1ccc2ccccc2c1
inactive: T-47D breast 87.4% | SW-620 colon 101% | MCF7 breast 86% | HCT-116 colon 103% | HCC-2998 colon 102% | KM12 colon 98.6%

NC(=S)N/N=C1\CCCC(C(F)(F)F)C1 (configuration not stated)
inactive: BT-549 breast 96.3% | MDA-MB-435 melanoma 105% | SW-620 colon 98.5% | MCF7 breast 27.3% | HCC-2998 colon 104%
active: HCT-116 colon 8.77%

Cn1c(=O)c2[nH]c(C3CC=CCC3)nc2n(C)c1=O (configuration not stated)
inactive: BT-549 breast 108% | MDA-MB-435 melanoma 106% | SW-620 colon 101% | MCF7 breast 102% | HCT-116 colon 106% | HCC-2998 colon 104% | KM12 colon 108%

CCCCCCCCCCCCCCCCNC(=O)OC(C)C
inactive: BT-549 breast 95.8% | MDA-MB-435 melanoma 68.5% | SW-620 colon 18.9% | HCT-116 colon 20.8% | HCC-2998 colon 57.1%
active: MCF7 breast 1.73% | KM12 colon 0.501%

COc1ccc(NC(=O)CSc2nc(-c3ccc(OC)c(OC)c3)cc(-c3cc(OC)c(OC)c(OC)c3)n2)cc1
inactive: BT-549 breast 95.5% | MDA-MB-435 melanoma 112% | SW-620 colon 105% | MCF7 breast 94% | HCT-116 colon 90.3% | HCC-2998 colon 111% | KM12 colon 98.4%

CN(C)c1nc2c(N)ncnc2n1C1OC(CO)C(O)C1O (configuration not stated)
inactive: BT-549 breast 99.9% | MDA-MB-435 melanoma 112% | SW-620 colon 109% | MCF7 breast 99.4% | HCT-116 colon 105% | HCC-2998 colon 110% | KM12 colon 105%

COc1cc2c(=O)n(C3CCCCCC3)c3c4cc[nH]c4ncc3c2cc1OC
inactive: T-47D breast 84.8% | SW-620 colon 70.8% | MCF7 breast 49.9% | HCT-116 colon 72.6% | HCC-2998 colon 117% | KM12 colon 24.4%

COc1cc(C2CC(c3ccc4c(c3)OCO4)=NN2C(C)=O)cc(OC)c1OC (configuration not stated)
inactive: SW-620 colon 26.6% | MCF7 breast 17.4% | HCT-116 colon 30.9% | HCC-2998 colon 47.8% | KM12 colon 30.6%
active: MDA-MB-435 melanoma -49%

CC[N+](CC)=c1cc2oc3cc(N(C)C)ccc3nc-2cc1C
active: HCT-116 colon 7.17%
inactive: BT-549 breast 60.2% | MDA-MB-435 melanoma 50.8% | SW-620 colon 15.9% | HCC-2998 colon 32.3% | KM12 colon 33.3%

O=[N+]([O-])c1cc(S(=O)(=O)Oc2ccccc2)ccc1Cl
active: MCF7 breast -64.3% | HCT-116 colon -54.8% | HCC-2998 colon -77.9% | KM12 colon -71.8%
inactive: BT-549 breast 30.2% | MDA-MB-435 melanoma 19.1% | SW-620 colon 23.5%

Nc1nc(=O)c2ccccc2s1
inactive: BT-549 breast 101% | MDA-MB-435 melanoma 102% | SW-620 colon 116% | MCF7 breast 103% | HCT-116 colon 107% | HCC-2998 colon 107% | KM12 colon 112%

O=c1cc(Cc2ccc([N+](=O)[O-])cc2)[nH]c(=O)[nH]1
inactive: BT-549 breast 98.3% | MDA-MB-435 melanoma 107% | SW-620 colon 103% | MCF7 breast 106% | HCT-116 colon 103% | HCC-2998 colon 105% | KM12 colon 106%
